“And” between values parts separate entries of the source, which are not always exact repeats. Equal values may be shown once. The source made the active and inactive calls.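 The calls were made as follows, unless noted: active = thallium flux through the channel raised or lowered by more than 3 SD from vehicle-only wells, actives on both sides; inactive = the rest.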

Data on four compounds can be found in PubChem BioAssay.

Experiment [1] can be described thus: P. berghei load reduction in hepatocytes – cell-based, HepG2, luciferase luminescence, HepG2 viability, primary screen (AID 624349; in the data active = parasite load remaining mostly below about 12%, no sharp cut-off; inactive = mostly above about 10%;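 also: 100% = mean of DMSO negative control wells on the same plate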). The following applies: P. berghei liver stage in HepG2, luciferase luminescence, concentration not given here; parasite load remaining: stronger effect = lower value; viability: measured here: HepG2 viability without parasites.
Experiment [2] in a line: modulation of C. elegans fzo-1 (AID 1259413; call rule not given here;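 also: fzo-1 mutant C. elegans worms in liquid wells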). The settings on record: C. elegans fzo-1 modulator screen, mean read-out; stronger effect = higher value.
A short description of experiment [3]: EMT-state selective cytotoxicity in co-culture – imaging, PC-3E GFP, TEM4-18 mCherry, primary screen (AID 1345086;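 active = compounds killing one labelled cell type while sparing the other, by normalised counts and ratio limits, not self-fluorescent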;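 as to all read-outs here: cells exposed to compound for 72 h before imaging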;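 as to red/green cell ratio (normalised): normalised mesenchymal count divided by normalised epithelial count so high means epithelial killing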). The following applies: PC-3E GFP / TEM4-18 mCherry co-culture, imaging cell counts, at 1 µM; for red/green cell ratio (normalised): actives lie on both sides, counts scaled to control wells, 1 = unselective.
Experiment [4] is described as follows: viability loss with induced miR-34 in A549 – imaging, A549 dox-inducible miR-34, nuclei and caspase counts, primary screen (AID 1347080;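 active = compounds whose cell count with miR-34 switched on is under 0.7 times the count with it off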). The following applies: A549 miR-34 inducible, Hoechst nuclei count, 48 h.
Experiment [5] can be described thus: MELAS cybrid and Rieske KO viability enhancers – cell-based, MELAS cybrids, Rieske KO mouse fibroblasts, CellTiter-Glo, primary screen (AID 1508586;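 active = mean z-score across replicates of 1.96 or higher in either the MELAS or the Rieske mutant cell line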;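 also: z relative to plate mean and SD of compound and empty wells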). The settings on record: low glucose.
The subject of another experiment is F380Y. Put plainly: BK channel mutant inhibitors and activators – cell-based, U2OS BacMam, thallium flux, beta subunits, selectivity assay, profiling panel (AID 1259406).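 Also: initial slope of Thallos dye fluorescence rise after thallium is added; log ratio against the mean of 0.3% DMSO vehicle wells on the same plate.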 The following applies: U2OS BacMam BK variants, at 30 µM.
For a further experiment, the system named is F380Y/beta1. The experiment is described as above. The settings on record: U2OS BacMam BK variants, at 30 µM.
Another experiment concerns F380Y/beta2Delta. Described as above. The settings on record: U2OS BacMam BK variants, at 30 µM.
A further experiment concerns F380Y/beta4. The description is as above. The following applies: U2OS BacMam BK variants, at 30 µM.
Experiment [6] has as its target Calcium-activated potassium channel subunit alpha-1 (Homo sapiens) + Leucine-rich repeat-containing protein 26 (Homo sapiens) (UniProt Q12791+Q2I0M4). The description is as above. The following applies: U2OS BacMam BK variants, F380Y/Slo1WT/gamma1, at 30 µM.
The test system of another experiment is R275C. The experiment is described as above. The settings on record: U2OS BacMam BK variants, at 30 µM.
The next experiment relates to R275C/beta1. Described as above. The following applies: U2OS BacMam BK variants, at 30 µM.
The test system of the next experiment is R275C/beta2Delta. Described as above. The following applies: U2OS BacMam BK variants, at 30 µM.
The test system of the next experiment is R275C/beta4. The experiment is described as above. The settings on record: U2OS BacMam BK variants, at 30 µM.
The next experiment deals with R275C/Slo1WT/beta2. The experiment is described as above. The settings on record: U2OS BacMam BK variants, at 30 µM.
Experiment [7] is described as follows: signal quenchers or enhancers, Cy5 substrate/SSB – biochemical, NIH Clinical Collection, E. coli SSB, artefact control for HCV NS3 helicase inhibitor project (AID 743268; call rule not given here). The following applies: Cy5-oligo bound E. coli SSB, fluorescence interference.
Experiment [8] has as its system Hepatitis C virus NS3 helicase. Description: blockers of NS3h binding to DNA – biochemical, fluorescence polarization, NIH Clinical Collection, primary screen (AID 743270; call rule not given here). The following applies: NS3 helicase binding to Cy5-dT15 DNA, stronger effect = higher value, concentration not given here. (In general: In fluorescence polarisation assays a small probe gives low polarisation when free and higher when bound to something large.)

The nature of experiment [9]: compounds distorting NS3 helicase fluorescence signal – biochemical, NIH Clinical Collection, artefact control for HCV NS3 helicase inhibitor project (AID 743272; call rule not given here;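 also: HCV NS3 helicase with a Cy5 labelled single stranded DNA probe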). The following applies: fluorescence interference counterscreen, HCV NS3 helicase assay; stronger effect = lower value.
The target of experiment [10] is Single-stranded DNA-binding protein (Escherichia coli (strain K12)) (UniProt P0AGE0). Description: SSB-ssDNA binding inhibitors – biochemical, fluorescence polarization, NIH Clinical Collection, counter-screen for HCV NS3 helicase inhibitor project (AID 743271; in the data active = inhibition above about 28%). The following applies: E. coli SSB-DNA binding, stronger effect = higher value, concentration not given here.
Where [11] appears, read: measured here: epithelial PC-3E GFP cell survival.
Where [12] appears, read: measured here: mesenchymal TEM4-18 mCherry cell survival.
The mark [13] stands for this setting: stronger effect = lower value, cell number ratio, induced over uninduced.
Setting [14] is: measured here: relative caspase fold change +Dox/-Dox.
The mark [15] stands for this setting: measured here: total cells with miR-34 induction, stronger effect = lower value.
[16] abbreviates: measured here: total cells without miR-34 induction.
[17] abbreviates: MELAS cybrid survival, CellTiter-Glo 48 h, stronger effect = higher value.
[18] abbreviates: Rieske KO mouse fibroblast survival, CellTiter-Glo 72 h.

Calcium-activated potassium channel subunit alpha-1 (Homo sapiens) + Leucine-rich repeat-containing protein 26 (Homo sapiens), sequence (Q2I0M4 whole entry, looked up, one chain of several): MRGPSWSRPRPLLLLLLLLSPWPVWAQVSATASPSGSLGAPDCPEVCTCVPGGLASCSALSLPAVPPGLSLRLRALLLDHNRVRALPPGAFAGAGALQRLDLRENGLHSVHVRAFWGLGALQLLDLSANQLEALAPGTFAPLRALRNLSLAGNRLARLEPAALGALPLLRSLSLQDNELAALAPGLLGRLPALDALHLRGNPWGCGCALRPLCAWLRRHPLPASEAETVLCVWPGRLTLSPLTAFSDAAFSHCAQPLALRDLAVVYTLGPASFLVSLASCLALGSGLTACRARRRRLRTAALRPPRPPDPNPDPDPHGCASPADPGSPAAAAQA

On to `COc1c(N2C[C@@H]3CCCN[C@@H]3C2)c(F)cc2c(=O)c(C(=O)O)cn(C3CC3)c12`, for which, in [1], the parasite load remaining is 52.8% (inactive). Moreover, the viability (as a rule, a read-out of living cells in per cent, often relative to untreated cells) in experiment [1] was determined as 70.8%. In [2], the mean signal was 299 (inactive). Further, in [3], the red/green cell ratio (normalised) is 1.11 (inactive). Also, the normalised cell number in [3] (setting [11]) was determined as 0.89; in experiment [3] (setting [12]) it was 0.99. Further, the fold change in [4] (setting [13]) is 0.953 (inactive); in [4] (setting [14]) it was 0.781. Besides, the cell count in [4] (setting [15]) is 7060; in [4] (setting [16]) it was 7410. The z-score in experiment [5] (setting [17]) was -0.444 (inactive) and -0.324 (inactive); in [5] (setting [18]), 0.523 and -0.694. In addition, the log fold change Tl+ flux in the experiment on F380Y is 0.00312 (inactive); with F380Y/beta1 it was -0.0479 (inactive); in the experiment on F380Y/beta2Delta it was 0.0707 (inactive); in the experiment with F380Y/beta4, 0.0364 (inactive); in experiment [6] it was 0.0216 (inactive); in the experiment with R275C, -0.02 (inactive). Besides, the log fold change Tl+ flux was -0.0156 (inactive) in the experiment on R275C/beta1, 0.0202 (inactive) in the experiment on R275C/beta2Delta, 0.0129 (inactive) in the experiment with R275C/beta4 and 0.0157 (inactive) in the experiment on R275C/Slo1WT/beta2.
Take `Cc1ccc(C(=O)c2c(-c3ccccc3)cc(-c3ccccc3)c3c2C(=O)CCC3)cc1`: the log fold change Tl+ flux with F380Y was 0.0109 (inactive); with F380Y/beta1, -0.036 (inactive); with F380Y/beta2Delta, 0.0354 (inactive); with F380Y/beta4, -0.0286 (inactive); in experiment [6], -0.0641 (inactive); in the experiment with R275C it was 0.0312 (inactive). Further, the log fold change Tl+ flux was -0.0154 (inactive) in the experiment with R275C/beta1, 0.00863 (inactive) with R275C/beta2Delta, -0.00364 (inactive) in the experiment on R275C/beta4 and -0.0497 (inactive) in the experiment on R275C/Slo1WT/beta2.
Consider `Cc1c(C(=O)NN2CCCCC2)nn(-c2ccc(Cl)cc2Cl)c1-c1ccc(I)cc1`, for which, in experiment [1], the parasite load remaining is 23% (inactive). In addition, the viability in experiment [1] turned out to be 70.4%. Besides, the values for the fluorescence ratio in experiment [7] and in experiment [9] were 0.91 (inactive) and 0.92 (inactive), respectively. In addition, the inhibition (in general, the drop in the measured response relative to a control, in per cent) in [8] is 0.66% (inactive). The mean signal in experiment [2] is 229 (inactive). The z-score is -0.338 (inactive) in experiment [5] (setting [17]) and -0.0666 in experiment [5] (setting [18]). In addition, the log fold change Tl+ flux in the experiment on F380Y is 0.00861 (inactive); in the experiment with F380Y/beta1, -0.0372 (inactive); in the experiment on F380Y/beta2Delta it was -0.0265 (inactive); in the experiment with F380Y/beta4, -0.0348 (inactive); in experiment [6], -0.0487 (inactive); in the experiment with R275C it was 0.0781 (inactive). Moreover, the log fold change Tl+ flux is 0.0181 (inactive) in the experiment on R275C/beta1, -0.00675 (inactive) in the experiment on R275C/beta2Delta, 0.0297 (inactive) in the experiment on R275C/beta4 and 0.0305 (inactive) in the experiment on R275C/Slo1WT/beta2.
In the case of `CC[C@H]1OC(=O)[C@H](C)[C@@H](O[C@H]2C[C@@](C)(OC)[C@@H](O)[C@H](C)O2)[C@H](C)[C@@H](O[C@@H]2O[C@H](C)C[C@H](N(C)C)[C@H]2O)[C@](C)(O)C[C@@H](C)CN(C)[C@H](C)[C@@H](O)[C@]1(C)O`, the parasite load remaining in experiment [1] was 58.8% (inactive) and 152% (inactive) and 299% (inactive). Moreover, the viability in [1] is 118% and 82.2% and 91.4%. In addition, the figures for the fluorescence ratio in [7] and in experiment [9] were 1.05 (inactive) and 1.02 (inactive), respectively. Moreover, the inhibition in experiment [8] is 1.36% (inactive); in [10], -1.24% (inactive). In addition, in experiment [2], the mean signal was 266 (inactive). The red/green cell ratio (normalised) in experiment [3] is 1.25 (inactive). In addition, the normalised cell number in experiment [3] (setting [11]) was 1.02; in [3] (setting [12]), 1.27. In addition, the fold change in [4] (setting [13]) was 0.953 (inactive) and 0.891 (inactive); in experiment [4] (setting [14]) it was 2.3 and 7.33. For the same compound, the cell count was 9960 and 9940 in experiment [4] (setting [15]); 10500 and 11200 in [4] (setting [16]). Also, the log fold change Tl+ flux with F380Y is 0.0649 (inactive); with F380Y/beta1, 0.00314 (inactive); in the experiment on F380Y/beta2Delta, 0.0029 (inactive); with F380Y/beta4, -0.0644 (inactive); in experiment [6], -0.014 (inactive); in the experiment on R275C, 0.011 (inactive). Besides, the log fold change Tl+ flux with R275C/beta1 was 0.0228 (inactive); in the experiment on R275C/beta2Delta it was -0.0452 (inactive); with R275C/beta4 it was -0.073 (inactive); in the experiment on R275C/Slo1WT/beta2, 0.026 (inactive).
